# In PubChem BioAssay (NCATS):
# Where “and” joins values, the source holds several entries; their conditions need not be identical. Identical values can stand only once. Results filed as inconclusive are left out. A call without a number means that no potency is given here. Calls of active or inactive are those of the source. Calls follow the shape of the dose curve; as a rule, active = well fitted curve in the direction sought with a large enough effect; inconclusive = small, poorly fitted or top-dose-only effect, or another doubt; inactive = no such curve, though single readings can be large; an effect the other way counts as inactive or inconclusive.
# Test: Primary qHTS for inhibitors of nuclear receptor binding SET domain protein 2 (NSD2) in an isogenic RCH-ACV NSD2 p.E1099K mutant (9B) (AID 1645876)
# Details: RCH-ACV NSD2 E1099K (9B) viability, CellTiter-Glo, 72 h; series mostly up to 44.9 µM
# Also: nearly all actives have a fitted effect of over 70% in size.
# Potency is read from the fitted curve at half-maximal effect.
SMILES,Potency,"activity change, negative = viability loss"
O=C(/C=C/c1ccc(O)cc1)OC1[C@H](O)CC(O)(C(=O)O)C[C@H]1O (stereo not given in full),inactive,–
C[C@H](NC(c1cccc(C[P+](=O)O)c1)[C@H](C)O)c1ccc(Cl)c(Cl)c1 (stereo not given in full),inactive,–
CCCC(=O)O[C@@H]1[C@@H]2[C@@H](OC(C)=O)[C@]3(C)C(=O)[C@H]4[C@@H](OC(C)=O)C(C)(C)C[C@H]4[C@]3(C)C(=O)[C@@]2(OC(C)=O)C[C@@H]1C,inactive,–
CC(=O)OC1CC2(C)C3=CCC4(C)C5C(O)C(O)C(C(C)C)C5(C)CCC4(C)C3CCC2C(C)(C)C1OC1OC(CO)C(O)C(O)C1O (stereo not given),inactive,–
COc1c2ccoc2cc2oc(CO[C@@H]3O[C@H](CO)[C@@H](O)[C@H](O)[C@H]3O)cc(=O)c12,inactive,–
C/C=C(/COC(=O)/C(C)=C/C)C(=O)OC(CC)c1ccc(OC)c(OC)c1 (stereo not given),inactive,–
C=C[C@]1(C)C=C2CCC3C(C)(CCC[C@@]3(C)C(=O)O)C2CC1 (stereo not given in full),inactive,–
CC(C)(O)CC(CO)NC(=O)CC(O)CC(=O)Cc1ccccc1 (stereo not given),inactive,–
CC(=O)O[C@@H]1C[C@@H](OC(C)=O)C(C)(C)/C=C/[C@H](C)[C@H](OC(C)=O)[C@@]2(O)C[C@H](C)[C@H](OC(=O)c3ccccc3)[C@@H]2/C=C/1C,inactive,–
CCC(O)(C(=O)OCc1ccccc1NC(=O)CCC(=O)O)C(C)O (stereo not given),inactive,–
O=C(Nc1ccn[nH]1)c1c(F)cccc1F,inactive,–
CCC1=CC2CN(C1)Cc1c([nH]c3ccccc13)[C@@](C(=O)OC)(c1cc3c(cc1OC)N(C)[C@H]1[C@@](O)(C(=O)OC)[C@H](OC(C)=O)[C@]4(CC)C=CCN5CC[C@]31[C@@H]54)C2 (stereo not given in full),79.6 nM (active),–
CC(=O)O[C@@H]1[C@@H](OC(=O)/C=C/c2ccccc2)[C@@H](OC(C)=O)[C@H](O[C@H]2[C@@H]3C=CO[C@@H](O[C@@H]4O[C@H](CO)[C@@H](O)[C@H](O)[C@H]4O)[C@@H]3[C@@]3(CO)O[C@@H]23)O[C@H]1C,inactive,–
CC(C)[C@H]1CC[C@@]2(O)COC(=O)[C@H]2[C@@H]1/C=C(\CO)C(=O)O,inactive,–
CC1OC(OC2C(OC3C(O[C@H]4CC[C@@]5(C)C(CC[C@]6(C)C5C(=O)C=C5C7CC(C)(C)CC(O)[C@]7(C)CC[C@]56C)C4(C)C)OC(C(=O)O)C(O)C3O)OCC(O)C2O)C(O)C(O)C1O (stereo not given in full),–,-6.05% [at 9.23 µM] (inactive)
C=C1[C@H](OC(C)=O)[C@H]2[C@@H](OC(C)=O)[C@](C)(OC(C)=O)C[C@]2(OC(C)=O)C(=O)[C@H](C)/C=C/C(C)(C)C(=O)[C@H](OC(=O)C(C)CC)[C@H]1OC(C)=O (stereo not given in full),inactive,–
CC1(C(=O)O)CCCC2(C)C3CCC4CC3(CCC12)CC4=O (stereo not given),inactive,–
CC1(O)CC(O)C2(O)C=COC(O[C@@H]3O[C@H](CO)[C@@H](O)[C@H](O)[C@H]3O)C12 (stereo not given in full),inactive,–
CC1OC(OC2CCC3(C)C(CCC4(C)C3CC=C3C5CC(C)(C)CCC5(C(=O)OC5OC(CO)C(O)C(O)C5O)CCC34C(=O)O)C2(C)C)C(O)C(O)C1O (stereo not given),inactive,–
CC(C)C1=CC2C(CC[C@]2(C)O)[C@](C)(O)CC1 (stereo not given in full),inactive,–
CC1CC2OC3(OC2C(C)(C)O)C1C1(C)CCC24CC25CCC(O[C@@H]2OC[C@@H](O)[C@H](O)[C@H]2O)C(C)(C)C5CC=C4C1(C)C3O (stereo not given in full),inactive,–
CCCOc1ccc(-c2nc(OC)c3ccccc3n2)cc1,inactive,–

# Test: Primary qHTS for inhibitors of nuclear receptor binding SET domain protein 2 (NSD2) in an RCH-ACV wild type WT cells (2C) (AID 1645877)
# Details: RCH-ACV (leukaemia line) NSD2 WT (2C) viability, CellTiter-Glo, 72 h; series mostly up to 44.9 µM
SMILES,Potency,outcome,"activity change, negative = cell killing"
COC1=CC(=O)CC(C)C12Oc1cc(OC)cc(O)c1C2=O (stereo not given),inactive,–,–
CC12CCC(OC3OC(CO)C(O)C(OC4OC(CO)C(O)C(O)C4O)C3O)CC1CCC1C2CCC2(C)/C(=C3/COC(=O)C3)CCC12O (stereo not given),inactive,–,–
CC1(C)C2CC(OC3OC(COC4OCC(O)(CO)C4O)C(O)C(O)C3O)C1(C)CC2O (stereo not given),inactive,–,–
C[C@H](CCC(=O)O)[C@H]1CC[C@H]2[C@@H]3C[C@H](O)[C@@H]4C[C@H](O)CC[C@]4(C)[C@H]3CC[C@]12C,inactive,–,–
CC(O)/C=C/C1(O)C(C)C(O[C@@H]2O[C@H](CO)[C@@H](O)[C@H](O)[C@H]2O)C(O)CC1(C)C (stereo not given in full),inactive,–,–
CC(=O)CC1CCC(C(C)C(=O)OCC(O)CO)O1 (stereo not given),inactive,–,–
C=C(C)C1CCC2(C(=O)O[C@@H]3O[C@H](CO[C@@H]4O[C@H](CO)[C@@H](O)[C@H](O)[C@H]4O)[C@@H](O)[C@H](O[C@@H]4O[C@@H](C)[C@H](O)[C@@H](O)[C@H]4O)[C@H]3O)CCC3(C(=O)O)C(CCC4C5(C)CCC(O)C(C)(C)C5CCC43C)C12 (stereo not given in full),–,inactive [at 9.23 µM],–
C=CC(C)(C)c1[nH]c2ccccc2c1C[C@@H]1NC(=O)[C@H](Cc2c[nH]c3ccccc23)NC1=O,inactive,–,–
COC1CC(O[C@H]2CC[C@@]3(C)C(CCC4C3[C@H](OC(C)=O)[C@@H](OC(=O)/C=C/c3ccccc3)[C@]3(C)C(C(C)=O)CC[C@]43O)C2)OC(C)C1OC1CC(OC)C(OC2CC(OC)C(OC3OC(C)C(OC4OC(CO)C(O)C(O)C4O)C(OC)C3O)C(C)O2)C(C)O1 (stereo not given in full),–,–,-29.1% [at 9.23 µM] (inactive)
COC(=O)CCC(=O)OC[C@]1(C)CCC[C@@]2(C)C3CC[C@]4(C)C=CC3(CCC12)C4 (stereo not given in full),inactive,–,–
OC[C@H]1O[C@@H](O[C@H]2[C@H](OCCc3ccccc3)O[C@H](CO)[C@@H](O)[C@@H]2O)[C@H](O)[C@@H](O)[C@@H]1O,inactive,–,–
C#CC[C@H](c1nc2cc(Cl)ccc2c(=O)n1Nc1ccccc1)N(CCCN)C(=O)c1cccc(Cl)c1F,332 nM (active),–,–
CN[C@H](CC(C)C)C(=O)N[C@H]1C(=O)N[C@@H](CC(N)=O)C(=O)N[C@H]2C(=O)N[C@H]3C(=O)N[C@H](C(=O)N[C@H](C(=O)O)c4cc(O)cc(O)c4-c4cc3ccc4O)[C@H](O[C@H]3C[C@](C)(N)[C@@H](O)[C@H](C)O3)c3ccc(c(Cl)c3)Oc3cc2cc(c3O[C@@H]2O[C@H](CO)[C@@H](O)[C@H](O)[C@H]2O[C@H]2C[C@](C)(NCc3ccc(-c4ccc(Cl)cc4)cc3)[C@@H](O)[C@H](C)O2)Oc2ccc(cc2Cl)[C@H]1O,inactive,–,–
CC1(C)CC[C@]2(C(=O)O[C@@H]3O[C@H](CO)[C@@H](O)[C@H](O)[C@H]3O)CC[C@]3(C)C(=CCC4[C@@]5(C)C[C@@H](O)[C@H](O)C(C)(C)C5[C@H](O)C[C@]43C)[C@@H]2[C@@H]1O (stereo not given in full),inactive,–,–
CN(C)c1ccc2c(c1)OC(N)=C(C#N)C2c1cccc(C(F)(F)F)c1 (stereo not given),916 nM (active),–,–
C[C@@H]1C[C@H]2O[C@@H]2/C=C\C=C\C(=O)Cc2c(Cl)c(O)cc(O)c2C(=O)O1,275 nM (active) and 640 nM (active),–,–
C[C@@H]1O[C@@H](O[C@H]2[C@H](O[C@H]3CC[C@@]4(C)C(CC[C@]5(C)C4CC=C4[C@@H]6CC(C)(C)CC[C@]6(C(=O)O[C@@H]6OC[C@H](O)[C@H](O)[C@H]6O[C@@H]6O[C@@H](C)[C@H](O[C@@H]7O[C@H](CO)[C@@H](O)[C@H](O)[C@H]7O)[C@H](O)[C@H]6O)[C@H](O)C[C@]45C)C3(C)C)O[C@H](CO)[C@@H](O[C@@H]3OC[C@@H](O)[C@H](O)[C@H]3O)[C@@H]2O)[C@H](O)[C@H](O)[C@H]1O (stereo not given in full),–,–,-15.2% [at 9.23 µM] (inactive)

SMILES,Potency,outcome,"activity change, negative = cell killing"
O=C(/C=C/c1ccc(O)cc1)OC1[C@H](O)CC(O)(C(=O)O)C[C@H]1O (stereo not given in full),inactive,–,–
C[C@H](NC(c1cccc(C[P+](=O)O)c1)[C@H](C)O)c1ccc(Cl)c(Cl)c1 (stereo not given in full),inactive,–,–
CCCC(=O)O[C@@H]1[C@@H]2[C@@H](OC(C)=O)[C@]3(C)C(=O)[C@H]4[C@@H](OC(C)=O)C(C)(C)C[C@H]4[C@]3(C)C(=O)[C@@]2(OC(C)=O)C[C@@H]1C,inactive,–,–
CC(=O)OC1CC2(C)C3=CCC4(C)C5C(O)C(O)C(C(C)C)C5(C)CCC4(C)C3CCC2C(C)(C)C1OC1OC(CO)C(O)C(O)C1O (stereo not given),inactive,–,–
COc1c2ccoc2cc2oc(CO[C@@H]3O[C@H](CO)[C@@H](O)[C@H](O)[C@H]3O)cc(=O)c12,inactive,–,–
C/C=C(/COC(=O)/C(C)=C/C)C(=O)OC(CC)c1ccc(OC)c(OC)c1 (stereo not given),inactive,–,–
C=C[C@]1(C)C=C2CCC3C(C)(CCC[C@@]3(C)C(=O)O)C2CC1 (stereo not given in full),inactive,–,–
CC(C)(O)CC(CO)NC(=O)CC(O)CC(=O)Cc1ccccc1 (stereo not given),inactive,–,–
CC(=O)O[C@@H]1C[C@@H](OC(C)=O)C(C)(C)/C=C/[C@H](C)[C@H](OC(C)=O)[C@@]2(O)C[C@H](C)[C@H](OC(=O)c3ccccc3)[C@@H]2/C=C/1C,inactive,–,–
CCC(O)(C(=O)OCc1ccccc1NC(=O)CCC(=O)O)C(C)O (stereo not given),inactive,–,–
O=C(Nc1ccn[nH]1)c1c(F)cccc1F,inactive,–,–
CCC1=CC2CN(C1)Cc1c([nH]c3ccccc13)[C@@](C(=O)OC)(c1cc3c(cc1OC)N(C)[C@H]1[C@@](O)(C(=O)OC)[C@H](OC(C)=O)[C@]4(CC)C=CCN5CC[C@]31[C@@H]54)C2 (stereo not given in full),31.7 nM (active),–,–
CC(=O)O[C@@H]1[C@@H](OC(=O)/C=C/c2ccccc2)[C@@H](OC(C)=O)[C@H](O[C@H]2[C@@H]3C=CO[C@@H](O[C@@H]4O[C@H](CO)[C@@H](O)[C@H](O)[C@H]4O)[C@@H]3[C@@]3(CO)O[C@@H]23)O[C@H]1C,inactive,–,–
CC(C)[C@H]1CC[C@@]2(O)COC(=O)[C@H]2[C@@H]1/C=C(\CO)C(=O)O,inactive,–,–
CC1OC(OC2C(OC3C(O[C@H]4CC[C@@]5(C)C(CC[C@]6(C)C5C(=O)C=C5C7CC(C)(C)CC(O)[C@]7(C)CC[C@]56C)C4(C)C)OC(C(=O)O)C(O)C3O)OCC(O)C2O)C(O)C(O)C1O (stereo not given in full),–,–,0.842% [at 9.23 µM] (inactive)
C=C1[C@H](OC(C)=O)[C@H]2[C@@H](OC(C)=O)[C@](C)(OC(C)=O)C[C@]2(OC(C)=O)C(=O)[C@H](C)/C=C/C(C)(C)C(=O)[C@H](OC(=O)C(C)CC)[C@H]1OC(C)=O (stereo not given in full),inactive,–,–
